Results from PubChem BioAssay (NCI).
About 83,000 compounds went through this panel and 20% of them were active in at least one assay; those are over-represented in the sample as a whole.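 Note: values are percent growth. 100 is the growth of untreated cells, values between 100 and 0 indicate rising inhibition; between -100 and 0 indicates cell death.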 A number with no mark means an inactive call. Active and inactive are the calls of the source. How the source made its calls: active means growth percent below 10; inactive means the rest.

system: HL-60(TB) leukemia; assay: NCI-60 one-dose screen, 48 h (100 = growth as untreated, 0 = no growth, -100 = all killed); conditions: 10 µM unless noted

Compound	growth
COc1ccc(OC)c(-c2cn3nc(-c4c[nH]c5ccc(Br)cc45)sc3n2)c1	86.3%
CC1(C)OC2C(COC(c3ccccc3)(c3ccccc3)c3ccccc3)OC(c3c[nH]c4c(N)ncnc34)C2O1 (stereo not given)	-34.4% (active)
OC(c1cc(C23CC4CC(CC(C4)C2)C3)nc2c(Cl)cc(Cl)cc12)C1CCCCN1 (stereo not given)	-47.7% (active)
COc1ccc(/C=C(/C(=O)N2CCN(Cc3ccccc3)CC2)c2cc(OC)c(OC)c(OC)c2)cc1O	22.9%
NC(=O)C1(Nc2ccc(Br)cc2)CCCC1	94.8%
Clc1ccc(C(SCc2ccccc2)SCc2ccccc2)cc1	97.6%
COc1ccc([C@H]2[C@H](C(=O)Nc3cccnc3)c3ccccc3C(=O)N2c2ccccc2)cc1	90.2%
Cc1cccc(NC(=O)c2sc3nc4c(cc3c2N)CN(Cc2ccccc2)CC4)c1C	7.62% (active)
COc1ccc(-c2nn(-c3cccc(Cl)c3)cc2-c2cc(-c3cccs3)[nH]c(=S)n2)cc1	46.4%
Cc1ccc(Cl)cc1Nc1nc(C(F)(F)F)ccc1C(=O)N/N=C/c1cccnc1	3.36% (active)
O=C1c2c(c(=O)[nH]c3ccccc23)CCN1Cc1ccccc1	118%
O=C1C=C(OCC=C(Cl)Cl)C(=O)c2ccccc21	-1.08% (active)
O=c1[nH]c(-c2cccc(F)c2)cc2cc(F)ccc12	-24.6% (active)
CCOc1cc(C2C(Cl)C(=O)N2n2cnnc2)ccc1O (stereo not given)	101%
CCCCOC(OCCCC)c1ccccc1	96.7%
